Most compounds without a hit are left out; they make up all but 6.8% or so of the library.
C diff HTS: inhibitors of Clostridium difficile growth. growth activity, negative = inhibition, % at 16 µg/mL (by protocol). 0.25% of 86,000 active. Clostridium difficile clinical isolate growth, OD600, 24 h; active compounds read low;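 active = mean growth activity at or below -80% and every replicate also at or below -80%; inconclusive = mean at or below -80% but some replicate above -80%; inactive = mean growth activity above -80%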;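 note: 0% = DMSO wells and -100% = levofloxacin 16 µg/mL wells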
Pf Dd2 inh: P. falciparum Dd2 growth inhibition; activity change, % at 10 µM; AID 1159554; 2.3% of 94,000 active; SYBR Green, 72 h; active compounds read low; in the data active = activity change below about -80%; inconclusive = no clear call, values can overlap the other calls
T cruzi growth-1: blocks T. cruzi growth in NIH3T3 culture; 5.9% of 77,000 active; inhibition, % at 8.34 µM; T. cruzi beta-gal in NIH3T3, GalScreen luminescence, 90 h;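 active = mean inhibition above about 93%, with at least 55% of replicates each passing it, limit read from the data, passing the limit was not always enough; inconclusive = only one of those two conditions holds; inactive = neither condition holds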
T cruzi growth-2: Trypanosoma cruzi proliferation inhibition | shares compounds with T cruzi growth-1 | T. cruzi beta-gal in NIH3T3, GalScreen luminescence, 90 h | inhibition, % at 8.35 µM | 72% of 5,600 active;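 active = mean replicate inhibition above about 95% and at least 55% of replicates individually reaching it, limit read from the data; inconclusive = only one of the two criteria is met; inactive = neither criterion is met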
T cruzi growth-3: Trypanosoma cruzi proliferation inhibition; shares compounds with T cruzi growth-1; T. cruzi beta-gal in NIH3T3, GalScreen luminescence, 90 h; inhibition, % at 2.09 µM; 21% of 5,600 active; AID 651740;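 active = mean inhibition above about 95%, with at least 55% of replicates also reaching it, limit read from the data; inconclusive = meets just one of the two conditions; inactive = meets neither condition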;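 note: plate controls were neutral control median for no effect and positive control median for full effect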
NIH3T3 tox: cytotoxicity in mouse NIH/3T3 fibroblasts; AID 651742; cytotoxicity (signal decrease), % at 8.35 µM; shares compounds with T cruzi growth-1; 14% of 5,600 active; NIH/3T3 viability, CellTiter-Glo ATP luminescence, 90 h;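 active = mean signal decrease across replicates above about 35% based on untreated-well scatter, with enough replicates individually passing, limit read from the data; inconclusive = no rule stated though some were filed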;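 note: 0% = median of neutral control wells and 100% = median of positive control wells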
NIH3T3 tox 2: cytotoxicity in mouse NIH/3T3 fibroblasts | shares compounds with T cruzi growth-1 | NIH/3T3 viability, CellTiter-Glo ATP luminescence, 90 h | inhibition, % at 24.9 µM | 56% of 5,600 active;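 active = mean loss of cell viability signal at or above a set limit, and enough replicates individually reaching it; inconclusive = meets only the mean limit or only the replicate share; inactive = meets neither condition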;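 note: 0% = median of neutral control wells and 100% = median of positive control wells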
An asterisk follows results filed as active; u = inconclusive; x = no result shown.

SMILES	C diff HTS	Pf Dd2 inh	T cruzi growth-1	T cruzi growth-2	T cruzi growth-3	NIH3T3 tox	NIH3T3 tox 2
COCC#Cc1ccc([C@H]2[C@@H](CO)N3CCCCN(Cc4ccncc4)C[C@H]23)cc1	0	14	108*	106*	74	17	30
COc1ccc(CN(C)C[C@H]2Oc3ccc(NC(=O)CCC(F)(F)F)cc3CC(=O)N([C@H](C)CO)C[C@@H]2C)cc1	-9	-33	82	x	x	x	x
CC(C)NC(=O)N1[C@H](CO)[C@@H](c2ccccc2)C12CN(C(=O)Cc1ccccc1)C2	-4	-17	x	x	x	x	x
CO[C@@H](CN(C)S(=O)(=O)c1ccc(F)cc1)[C@@H](C)CN([C@@H](C)CO)S(=O)(=O)c1cccc(Cl)c1	x	-28	109*	82	11	26	53*
Cc1ccc(S(=O)(=O)N(C)C[C@@H]2Oc3ncc(/C=C/c4ccccc4)cc3C(=O)N([C@H](C)CO)C[C@@H]2C)cc1	6	-70	120*	102*	92	25	54*
COc1ccccc1NC(=O)N(C)C[C@H]1OCc2ccccc2-c2ccccc2C(=O)N([C@@H](C)CO)C[C@@H]1C	-1	-39	51	x	x	x	x
Cc1ccc(S(=O)(=O)N(C)C[C@H]2OCCCC[C@@H](C)Oc3ccc(NC(=O)NC(C)C)cc3C(=O)N([C@@H](C)CO)C[C@@H]2C)cc1	-6	-58	-2	x	x	x	x
Cc1noc(C)c1NC(=O)N(C)C[C@H]1OCCCC[C@@H](C)Oc2ccc(NS(=O)(=O)c3cccs3)cc2C(=O)N([C@H](C)CO)C[C@H]1C	14	-12	3	x	x	x	x
O=C(NCC1CC1)[C@H]1[C@H](CO)[C@H]2Cn3c(ccc(-c4cccnc4)c3=O)[C@@H]1N2C(=O)C1CCC1	-3	10	76	x	x	x	x
CO[C@H]1CN(C)C(=O)c2cc(NC(=O)C3CCC3)ccc2OC[C@H](C)N(Cc2cccnc2)C[C@@H]1C	x	22	87	x	x	x	x
CCCC#Cc1ccc2c(c1)O[C@H](CN(C)Cc1cncnc1)[C@@H](C)CN([C@@H](C)CO)S2(=O)=O	30	-40	u	107*	101*	u	99*
C[C@H]1CN([C@@H](C)CO)C(=O)c2cc(C#Cc3ccccc3)cnc2O[C@H]1CN(C)S(=O)(=O)c1ccccc1F	2	-59	85	x	x	x	x
C[C@@H]1CN([C@@H](C)CO)C(=O)Cc2cc(NC(=O)Nc3ccc(F)cc3)ccc2O[C@H]1CN(C)Cc1ccc(-c2ccccc2)cc1	3	-17	70	x	x	x	x
C[C@H]1CN([C@@H](C)CO)C(=O)c2c(c3ccccc3n2C)-c2ccccc2CO[C@@H]1CN(C)S(=O)(=O)c1cccc(F)c1	4	-88*	102*	108*	86	-22	27*
C[C@H](O)C#Cc1ccc2c(c1)O[C@H](CN(C)Cc1ccncc1)[C@H](C)CN([C@@H](C)CO)S2(=O)=O	2	-15	68	x	x	x	x
O=C1N[C@@H](Cc2ccccc2)COCc2cn(nn2)CC[C@@H]1Cc1ccccc1	7	x	x	x	x	x	x
Cc1ccc(S(=O)(=O)Nc2ccc3c(c2)C(=O)N(C)[C@@H]2CC[C@H](CC(=O)O)O[C@H]2CO3)cc1	-1	4	-2	x	x	x	x
CS(=O)(=O)N1[C@H](C#N)[C@@H](c2ccc(C#CC3CCCCC3)cc2)[C@H]1CO	-10	-5	79	x	x	x	x
C[C@H]1CN([C@@H](C)CO)S(=O)(=O)c2ccc(-c3ccc(C#N)cc3)cc2O[C@H]1CN(C)C(=O)Nc1cc(F)ccc1F	1	-74	122*	102*	67	30	84*
C[C@H](CO)N1C[C@H](C)[C@H](CN(C)Cc2ccc(Cl)c(Cl)c2)Oc2ccc(NC(=O)CCCCCC(=O)Nc3ccccc3N)cc2C1=O	x	-27	97*	103*	102*	11	32*
C[C@H](CO)N1C[C@H](C)[C@@H](CN(C)CC2CCOCC2)Oc2cc(C#Cc3ccccc3F)ccc2S1(=O)=O	13	-65	122*	99*	103*	-25	43*
C[C@@H]1CCCCO[C@H](CN(C)C(=O)Nc2ccc(F)cc2)[C@H](C)CN([C@@H](C)CO)C(=O)c2cc(NC(=O)Nc3ccc(C(F)(F)F)cc3)ccc2O1	4	-38	97*	102*	115*	22	16
C[C@@H]1CN([C@H](C)CO)S(=O)(=O)c2ccc(C#CC3CCCC3)cc2O[C@@H]1CN(C)C(=O)C1CC1	x	-62	-94	x	x	x	x
CCCNC(=O)N(C)C[C@@H]1Oc2cc(-c3ccncc3)ccc2S(=O)(=O)N([C@H](C)CO)C[C@@H]1C	-2	-16	38	x	x	x	x
COc1ccc(NC(=O)Nc2ccc3c(c2)C(=O)N([C@@H](C)CO)C[C@@H](C)[C@@H](CN(C)S(=O)(=O)c2ccccc2)OCCCC[C@H](C)O3)cc1	0	0	11	x	x	x	x
SMILES	C diff HTS	Pf Dd2 inh	T cruzi growth-1	T cruzi growth-2	T cruzi growth-3	NIH3T3 tox	NIH3T3 tox 2
O=C([C@H]1[C@H](CO)[C@H]2Cn3c(cccc3=O)[C@@H]1N2CC1CC1)N1CCc2ccccc2C1	-6	x	108*	83	40	7	16
C[C@@H]1CN([C@H](C)CO)C(=O)Cc2cc(NC(=O)Nc3ccccc3)ccc2O[C@H]1CN(C)C(=O)Nc1cccc2ccccc12	-2	-8	17	x	x	x	x
C[C@@H]1CN([C@H](C)CO)C(=O)CCCn2cc(nn2)CO[C@@H]1CN(C)C(=O)c1ccc(N2CCN(C)CC2)cc1	1	2	120*	-38	-60	-12	-15
CCCNC(=O)C[C@H]1C[C@H]2c3cc(NC(=O)Nc4ccccc4)ccc3O[C@H]2[C@H](CO)O1	0	-22	36	x	x	x	x
COc1ccc2c3c(n(C)c2c1)[C@@H](CO)N(C(=O)C1CC1)CC31CCN(CC2CCCC2)CC1	1	-16	x	x	x	x	x
O=C(CN1CCOCC1)N1CCCCN2[C@H](C1)[C@@H](c1ccc(/C=C/c3ccccc3)cc1)[C@@H]2CO	-8	-12	83	x	x	x	x
COc1ccc(-c2ccc([C@H]3[C@H]4CN(C(=O)NC(C)C)CCCCN4[C@H]3CO)cc2)cc1	0	-3	37	x	x	x	x
C[C@H](O)C#Cc1cnc2c(c1)C(=O)N([C@@H](C)CO)C[C@@H](C)[C@H](CN(C)C(=O)c1ccccc1F)O2	5	x	-18	x	x	x	x
O=C(CC1CC1)Nc1ccc2c(c1)[C@@H]1C[C@@H](CC(=O)N3CCCCC3)O[C@H](CO)[C@@H]1O2	0	18	110*	19	-45	-10	2
O=C(c1ccc2c(c1)OCO2)N1CC2(C1)[C@H](c1ccccc1)[C@@H](CO)N2C(=O)C1CCC1	-3	-63	x	x	x	x	x

High-throughput results as filed in PubChem.
